Experimental data published in PMC7862700, “An all-to-all approach to the identification of sequence-specific readers for epigenetic DNA modifications on cytosine”.

What was measured:
Experiment in all cases: DAPPL (digital affinity profiling via proximity ligation, sequencing); 10 mM Tris-HCl pH 7.5, 50 mM NaCl, 1 mM DTT, 4% glycerol, room temperature, 30 min; GST-TFs on glutathione beads, 16-mer random dsDNA library, 0.1% formaldehyde crosslink after washing; high values mean tight binding
Conditions in all cases: protein: recombinant; tags: N-terminal GST; dsDNA, one strand shown
FLI1 = biological target: T1, FLI1 (Homo sapiens, UniProt Q01543 1-452)
T1 sequence: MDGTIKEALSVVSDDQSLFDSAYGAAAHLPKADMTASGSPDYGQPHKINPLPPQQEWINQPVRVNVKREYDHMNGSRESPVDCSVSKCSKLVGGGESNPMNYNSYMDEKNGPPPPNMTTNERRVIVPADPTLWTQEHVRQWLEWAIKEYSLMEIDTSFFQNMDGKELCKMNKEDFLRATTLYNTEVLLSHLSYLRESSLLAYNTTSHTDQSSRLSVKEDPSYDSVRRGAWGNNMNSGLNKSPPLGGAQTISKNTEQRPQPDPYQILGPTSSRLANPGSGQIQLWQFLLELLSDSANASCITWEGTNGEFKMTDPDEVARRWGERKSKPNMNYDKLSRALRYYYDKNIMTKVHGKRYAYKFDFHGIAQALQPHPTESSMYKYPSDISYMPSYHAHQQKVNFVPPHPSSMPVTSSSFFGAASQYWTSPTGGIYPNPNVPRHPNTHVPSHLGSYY
Procedure, shortened: (§1)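 Human transcription factors were made in yeast as GST fusions, captured on glutathione beads and barcoded with DNA. With a tag-only sample included, the pool was incubated with 200 nmole of a random double-stranded 16-mer DNA library in Tris/NaCl/DTT/glycerol buffer at room temperature for 30 min, then crosslinked with 0.1% formaldehyde after washing, ligated by proximity, amplified and sequenced. For binding signal, each hexamer's read frequency for a factor is divided by its frequency for the tag-only sample.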

EHF = biological target: T2, EHF (Homo sapiens, UniProt Q9NZC4 1-300)
T2 sequence: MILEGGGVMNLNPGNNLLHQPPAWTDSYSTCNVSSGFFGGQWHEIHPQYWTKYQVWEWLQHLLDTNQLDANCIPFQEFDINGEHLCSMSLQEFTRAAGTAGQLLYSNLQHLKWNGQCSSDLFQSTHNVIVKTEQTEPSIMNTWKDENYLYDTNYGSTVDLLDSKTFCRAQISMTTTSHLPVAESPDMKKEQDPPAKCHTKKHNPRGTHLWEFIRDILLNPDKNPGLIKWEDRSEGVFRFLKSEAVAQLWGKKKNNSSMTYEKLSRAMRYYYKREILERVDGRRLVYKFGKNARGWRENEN
Procedure, shortened: as §1

ELK3 = biological target: T3, ELK3 (Homo sapiens, UniProt P41970 1-407)
T3 sequence: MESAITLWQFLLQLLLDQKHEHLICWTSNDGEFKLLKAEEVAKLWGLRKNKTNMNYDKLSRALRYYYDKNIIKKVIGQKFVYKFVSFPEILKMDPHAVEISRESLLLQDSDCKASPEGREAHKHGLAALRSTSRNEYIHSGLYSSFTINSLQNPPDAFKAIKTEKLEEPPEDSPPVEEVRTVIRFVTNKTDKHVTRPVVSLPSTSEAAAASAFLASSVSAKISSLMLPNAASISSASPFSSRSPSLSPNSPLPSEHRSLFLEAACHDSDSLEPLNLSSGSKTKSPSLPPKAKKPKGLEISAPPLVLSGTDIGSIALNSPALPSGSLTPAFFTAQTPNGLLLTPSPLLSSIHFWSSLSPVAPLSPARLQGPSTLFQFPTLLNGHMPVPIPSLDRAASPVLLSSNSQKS
Procedure, shortened: as §1

SPIC = biological target: T4, SPIC (Homo sapiens, UniProt Q8N5J4 1-248)
T4 sequence: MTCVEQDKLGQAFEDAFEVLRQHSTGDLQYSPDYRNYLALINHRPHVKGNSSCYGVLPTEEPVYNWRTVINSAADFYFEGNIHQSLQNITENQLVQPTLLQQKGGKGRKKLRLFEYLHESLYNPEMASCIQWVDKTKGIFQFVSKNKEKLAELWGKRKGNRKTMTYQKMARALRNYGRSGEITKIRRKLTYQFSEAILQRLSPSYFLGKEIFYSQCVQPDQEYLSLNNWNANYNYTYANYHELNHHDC
Procedure, shortened: as §1

ELK4 = biological target: T5, ELK4 (Homo sapiens, UniProt P28324-2 1-405)
T5 sequence: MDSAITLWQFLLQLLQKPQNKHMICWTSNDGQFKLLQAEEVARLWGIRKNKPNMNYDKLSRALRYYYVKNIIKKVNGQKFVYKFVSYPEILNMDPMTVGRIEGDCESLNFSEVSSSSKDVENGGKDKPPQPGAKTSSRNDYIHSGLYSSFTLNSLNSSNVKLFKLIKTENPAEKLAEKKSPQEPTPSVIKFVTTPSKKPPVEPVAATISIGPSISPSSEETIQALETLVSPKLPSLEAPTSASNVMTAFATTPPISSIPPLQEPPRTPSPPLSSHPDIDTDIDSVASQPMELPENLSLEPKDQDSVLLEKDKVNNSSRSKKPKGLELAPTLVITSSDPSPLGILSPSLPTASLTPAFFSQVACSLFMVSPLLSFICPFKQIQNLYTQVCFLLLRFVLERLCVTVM
Procedure, shortened: as §1

ETV2 = biological target: T6, ETV2 (Homo sapiens, UniProt O00321 1-342)
T6 sequence: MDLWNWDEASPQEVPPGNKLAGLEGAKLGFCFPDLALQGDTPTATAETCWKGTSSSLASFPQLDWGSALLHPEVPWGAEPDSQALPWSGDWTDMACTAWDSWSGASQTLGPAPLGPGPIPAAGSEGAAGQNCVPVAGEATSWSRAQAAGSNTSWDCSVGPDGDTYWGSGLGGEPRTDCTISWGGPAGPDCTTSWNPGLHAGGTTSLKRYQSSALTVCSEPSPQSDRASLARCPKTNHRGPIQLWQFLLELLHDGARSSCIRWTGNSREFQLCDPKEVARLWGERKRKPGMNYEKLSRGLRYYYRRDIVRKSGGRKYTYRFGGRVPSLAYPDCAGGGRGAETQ
Procedure, shortened: as §1

ETV3 = biological target: T7, ETV3 (Homo sapiens, UniProt P41162-2 1-143)
T7 sequence: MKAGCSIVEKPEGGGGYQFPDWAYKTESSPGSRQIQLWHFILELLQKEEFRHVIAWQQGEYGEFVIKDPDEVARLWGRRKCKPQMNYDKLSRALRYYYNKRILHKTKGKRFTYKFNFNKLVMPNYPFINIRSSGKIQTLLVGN
Procedure, shortened: as §1

ETV6 = ETV6 (Homo sapiens, UniProt P41212 1-452)
Procedure, shortened: as §1

ELK1 = biological target: T8, ELK1 (Homo sapiens, UniProt P19419 1-428)
T8 sequence: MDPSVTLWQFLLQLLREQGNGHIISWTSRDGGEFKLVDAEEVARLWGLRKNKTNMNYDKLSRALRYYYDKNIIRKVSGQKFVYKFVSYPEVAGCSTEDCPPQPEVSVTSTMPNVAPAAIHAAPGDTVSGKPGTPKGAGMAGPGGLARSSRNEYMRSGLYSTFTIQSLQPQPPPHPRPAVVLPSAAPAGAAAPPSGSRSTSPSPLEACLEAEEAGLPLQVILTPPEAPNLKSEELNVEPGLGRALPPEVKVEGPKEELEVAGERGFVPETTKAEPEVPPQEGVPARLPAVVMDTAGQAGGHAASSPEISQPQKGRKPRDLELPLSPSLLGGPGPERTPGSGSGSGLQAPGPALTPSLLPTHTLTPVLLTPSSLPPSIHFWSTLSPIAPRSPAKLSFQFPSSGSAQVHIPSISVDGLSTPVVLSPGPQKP
Procedure, shortened: as §1

ELF1 = ELF1 (Homo sapiens, UniProt P32519 1-619)
Procedure, shortened: as §1

SPIB = SPIB (Homo sapiens, UniProt Q01892 1-262)
Procedure, shortened: as §1

ELF4 = ELF4 (Homo sapiens, UniProt Q99607 1-663)
Procedure, shortened: as §1

ERF = biological target: T9, ERF (Homo sapiens, UniProt P50548 1-548)
T9 sequence: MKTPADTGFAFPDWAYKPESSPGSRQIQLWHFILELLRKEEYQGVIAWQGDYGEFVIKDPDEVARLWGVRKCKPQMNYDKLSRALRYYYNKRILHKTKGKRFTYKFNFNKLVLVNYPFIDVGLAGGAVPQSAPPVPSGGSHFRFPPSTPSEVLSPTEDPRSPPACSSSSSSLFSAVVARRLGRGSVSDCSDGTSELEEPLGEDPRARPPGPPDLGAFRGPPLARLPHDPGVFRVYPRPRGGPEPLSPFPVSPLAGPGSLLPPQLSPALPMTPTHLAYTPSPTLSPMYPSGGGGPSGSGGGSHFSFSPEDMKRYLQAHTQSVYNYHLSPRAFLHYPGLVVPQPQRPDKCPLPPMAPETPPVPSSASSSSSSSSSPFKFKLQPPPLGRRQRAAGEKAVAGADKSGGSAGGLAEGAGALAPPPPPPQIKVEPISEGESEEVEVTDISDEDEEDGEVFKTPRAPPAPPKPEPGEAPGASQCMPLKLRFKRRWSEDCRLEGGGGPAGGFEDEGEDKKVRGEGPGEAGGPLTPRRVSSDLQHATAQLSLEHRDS
Procedure, shortened: as §1

ETV7 = biological target: T10, ETV7 (Homo sapiens, UniProt Q9Y603 1-341)
T10 sequence: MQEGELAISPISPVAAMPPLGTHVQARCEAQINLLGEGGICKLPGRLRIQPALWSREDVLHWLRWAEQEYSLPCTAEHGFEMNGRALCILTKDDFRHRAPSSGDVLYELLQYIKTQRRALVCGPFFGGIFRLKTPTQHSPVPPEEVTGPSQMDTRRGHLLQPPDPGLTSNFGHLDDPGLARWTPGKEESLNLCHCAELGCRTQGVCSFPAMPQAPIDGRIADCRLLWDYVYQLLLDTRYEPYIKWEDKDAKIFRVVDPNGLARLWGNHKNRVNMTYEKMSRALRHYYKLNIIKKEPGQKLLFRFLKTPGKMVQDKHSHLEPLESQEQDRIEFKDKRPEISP
Procedure, shortened: as §1

ELF4, sequence (Q99607 whole entry): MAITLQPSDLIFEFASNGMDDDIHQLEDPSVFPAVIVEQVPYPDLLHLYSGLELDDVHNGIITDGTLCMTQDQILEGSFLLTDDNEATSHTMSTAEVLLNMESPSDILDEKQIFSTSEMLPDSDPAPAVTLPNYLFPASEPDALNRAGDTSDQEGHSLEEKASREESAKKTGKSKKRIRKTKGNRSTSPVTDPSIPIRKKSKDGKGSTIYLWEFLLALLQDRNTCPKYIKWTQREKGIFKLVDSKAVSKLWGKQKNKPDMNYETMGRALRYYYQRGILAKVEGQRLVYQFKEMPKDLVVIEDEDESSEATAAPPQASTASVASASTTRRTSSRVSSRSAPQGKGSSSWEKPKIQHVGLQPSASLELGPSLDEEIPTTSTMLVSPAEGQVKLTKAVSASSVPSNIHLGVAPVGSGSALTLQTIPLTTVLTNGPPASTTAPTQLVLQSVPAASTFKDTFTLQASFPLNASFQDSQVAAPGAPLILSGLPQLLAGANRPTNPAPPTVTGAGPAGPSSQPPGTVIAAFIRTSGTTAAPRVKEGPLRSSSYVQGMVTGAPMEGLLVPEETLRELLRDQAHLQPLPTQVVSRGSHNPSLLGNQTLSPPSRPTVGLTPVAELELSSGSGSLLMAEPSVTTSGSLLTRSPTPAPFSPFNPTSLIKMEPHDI
SPIB, sequence (Q01892 whole entry): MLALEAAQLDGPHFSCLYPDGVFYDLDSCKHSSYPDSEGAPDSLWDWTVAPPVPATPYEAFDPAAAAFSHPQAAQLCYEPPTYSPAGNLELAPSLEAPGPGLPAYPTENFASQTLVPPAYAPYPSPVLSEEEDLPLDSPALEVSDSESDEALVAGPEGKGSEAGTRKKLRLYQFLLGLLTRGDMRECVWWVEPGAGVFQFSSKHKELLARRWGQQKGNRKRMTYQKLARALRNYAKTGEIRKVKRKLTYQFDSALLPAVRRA
ELF1, sequence (P32519 whole entry): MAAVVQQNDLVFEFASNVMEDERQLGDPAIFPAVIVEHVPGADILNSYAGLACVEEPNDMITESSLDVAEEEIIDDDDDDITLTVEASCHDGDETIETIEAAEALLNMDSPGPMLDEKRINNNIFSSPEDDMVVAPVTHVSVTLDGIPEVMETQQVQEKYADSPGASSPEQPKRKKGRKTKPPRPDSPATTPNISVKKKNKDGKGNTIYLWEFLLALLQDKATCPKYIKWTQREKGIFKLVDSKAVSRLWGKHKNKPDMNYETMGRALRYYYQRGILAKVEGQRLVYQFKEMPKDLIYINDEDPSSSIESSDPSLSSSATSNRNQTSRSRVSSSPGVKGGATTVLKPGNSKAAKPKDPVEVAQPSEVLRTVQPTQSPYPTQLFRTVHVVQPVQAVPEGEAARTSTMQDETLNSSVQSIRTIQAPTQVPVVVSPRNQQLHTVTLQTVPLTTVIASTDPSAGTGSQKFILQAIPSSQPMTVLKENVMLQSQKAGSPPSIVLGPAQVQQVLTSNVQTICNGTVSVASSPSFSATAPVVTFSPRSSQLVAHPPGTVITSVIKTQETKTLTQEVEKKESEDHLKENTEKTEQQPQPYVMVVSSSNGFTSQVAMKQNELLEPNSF
ETV6, sequence (P41212 whole entry): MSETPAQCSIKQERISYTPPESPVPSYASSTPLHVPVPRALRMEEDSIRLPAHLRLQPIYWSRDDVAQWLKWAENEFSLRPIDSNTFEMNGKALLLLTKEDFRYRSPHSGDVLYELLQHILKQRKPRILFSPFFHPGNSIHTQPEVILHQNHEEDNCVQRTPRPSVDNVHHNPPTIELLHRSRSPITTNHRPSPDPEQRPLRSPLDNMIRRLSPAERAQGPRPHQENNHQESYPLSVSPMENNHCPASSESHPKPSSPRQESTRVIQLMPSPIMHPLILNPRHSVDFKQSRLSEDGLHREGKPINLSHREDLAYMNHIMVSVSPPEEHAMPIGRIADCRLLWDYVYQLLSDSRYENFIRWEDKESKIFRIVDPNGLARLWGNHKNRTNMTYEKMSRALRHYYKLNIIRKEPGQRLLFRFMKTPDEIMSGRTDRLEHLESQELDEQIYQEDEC

Sequence: GTGGCA
- binding signal (FLI1): 1.05 fold enrichment (6-mer frequency, TF over GST control)
- binding signal (EHF): 1.03 fold enrichment (6-mer frequency, TF over GST control)
- binding signal (ELK3): 1.04 fold enrichment (6-mer frequency, TF over GST control)
- binding signal (SPIC): 1.04 fold enrichment (6-mer frequency, TF over GST control)
- binding signal (ELK4): 1.04 fold enrichment (6-mer frequency, TF over GST control)
- binding signal (ETV2): 1.07 fold enrichment (6-mer frequency, TF over GST control)
- binding signal (ETV3): 1 fold enrichment (6-mer frequency, TF over GST control)
- binding signal (ETV6): 1.05 fold enrichment (6-mer frequency, TF over GST control)

Sequence: CGGCCC
- binding signal (FLI1): 1.05 fold enrichment (6-mer frequency, TF over GST control)
- binding signal (ELK1): 1.03 fold enrichment (6-mer frequency, TF over GST control)
- binding signal (ELF1): 1.01 fold enrichment (6-mer frequency, TF over GST control)
- binding signal (SPIB): 1.07 fold enrichment (6-mer frequency, TF over GST control)
- binding signal (ELF4): 1.03 fold enrichment (6-mer frequency, TF over GST control)
- binding signal (ETV2): 1.19 fold enrichment (6-mer frequency, TF over GST control)
- binding signal (ERF): 1.01 fold enrichment (6-mer frequency, TF over GST control)
- binding signal (ETV7): 1.05 fold enrichment (6-mer frequency, TF over GST control)
